GLP1R cytotox = cytotoxicity counter-screen for GLP-1 receptor inverse agonists. AID 624418. actives 0.13% (n = 410,000). Potency, µM (highest dose often 38.3 µM), usual class: inhibitors. HEK293 cAMP-luciferase reporter cells, luminescence, 24 h;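 note: loss of luciferase light is scored as toxicity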
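Quantitative HTS format, 1536 wells, 200 cells/uL seeded. Compounds: 23 nL, 24 h, 37 °C. Detection: luciferase reagent, luminescence at 12 min RT; decreased signal taken as cytotoxic.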
GLP-1R inv ag = acts as inverse agonist at human GLP-1 receptor; actives 1.6% (n = 410,000); P43220; Potency, µM (top dose mostly 38.3 µM), hits mostly inhibitors; HEK293 GLP-1R CRE-luciferase, luminescence, 24 h; GLP-1R form is constitutively active; AID 624417; note: nearly all actives have a fitted effect of over 55% in size
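Luminescence readout: a drop in cAMP-driven luciferase signal flags inverse agonism at a constitutively active GLP-1R stably expressed in HEK293. Compound exposure lasted 24 hr at 37 deg C, 5% CO2.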
LDHA block = blocks human lactate dehydrogenase A; P00338; purified LDHA, NADH/diaphorase-resazurin fluorescence; hits give low values; activity change, % (values are at about 110 or 230 µM); actives 0.15% (n = 480,000); AID 1347041; in the data active = activity change below about -30%; inconclusive = mostly about -25% to -30%
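Human LDH5 (2 nM) was incubated with 0.06 mM NADH and 0.2 mM pyruvate for 5 min at room temperature in Tris pH 7.4. Remaining NADH was coupled through diaphorase/resazurin, and resorufin fluorescence was read at 0 and 20 min.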
GLP-1R agonist = GLP-1 receptor (human) agonism; P43220; HEK293 GLP-1R CRE-luciferase, luminescence, 4-6 h; cells express a hypersensitive GLP-1R form; Potency, µM (series often up to 45.6 µM), most hits filed as activators; actives 0.007% (n = 380,000); AID 624172
ClpP mod = qHTS Assay for Activators of ClpP | actives 1.9% (n = 340,000) | ATP-dependent Clp protease proteolytic subunit (Bacillus subtilis (strain 168)), P80244 | purified B. subtilis ClpP, FRET peptide cleavage, 20 min | Potency, µM (titrated, usually from 57.5 µM) | AID 651965, 2013; active = well fitted falling curve with a large enough effect; inconclusive = small, poorly fitted or top-dose-only effect; inactive = no such curve, though single readings can be large or run the other way; note: the source files actives as falling curves though it sought activators and does not explain the sign; nearly all actives have a fitted effect of over 65% in size
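ClpP 10 microg/mL final, pH 8 Tris/KCl buffer with BSA, glycerol, Tween-20; compound pinned in; FRET-FV substrate; RT 20 min; Ex320/Em430; ΔFRET vs ADEP 5.8 microM, DMSO, no enzyme.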
p53 reactivator = re-activators of mutant p53; actives 0.063% (n = 320,000); Potency, µM (titrated, usually from 92.2 µM), usual class: activators; H1299 p53-A138V BP100-luciferase reporter, luminescence, 24 h; AID 504706; note: nearly all actives have a fitted effect of over 45% in size
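p53-null H1299 cells stably carrying temperature-sensitive p53-A138V and a BP100-luciferase reporter were pinned with compounds (4-point, 1:5 series) and held 24 hrs at 37 deg C. Luminescence was read 10 min after detection reagent.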
Large screens that a line does not name were inactive. Hits are enriched below; roughly 2.9% of the tested compounds scored in any of these assays. Unless noted, calls come from the whole dose curve; as a rule, active = well fitted curve in the direction sought with a large enough effect; inconclusive = small, poorly fitted or top-dose-only effect, or another doubt; inactive = no such curve, though single readings can be large; an effect the other way counts as inactive or inconclusive.

COc1ccc(-c2cc(C(F)(F)F)nc(SCCC(=O)N3CCN(C)CC3)n2)cc1	none (no result: p53 reactivator)
COc1ccc(Br)cc1CN(C)CC(=O)Nc1ccccc1Cl	GLP-1R inv ag inconclusive, ClpP mod 28µM
CN(C)c1ccc(C(=O)NNC(=O)c2ccc(Cl)cc2)cc1	LDHA block -48 (no result: ClpP mod)
CCCn1c(=O)[nH]c(=O)c2c1nc(-c1ccc3c(c1)OCCO3)n2CCN1CCOCC1	ClpP mod 32µM
Fc1ccc2nc(Nc3ccccc3)sc2c1	ClpP mod 11.2µM, p53 reactivator inconclusive
COc1ccc(C(O)C(CN2CCOCC2)c2ccccc2)cc1F (centres undefined)	none
Cc1nc(C(=O)N(C)C)nn1-c1ccc([N+](=O)[O-])cc1	none (no result: ClpP mod)
O=c1oc2cc(OCc3c(F)cccc3Cl)ccc2cc1-c1ccccn1	none
O=C(OCc1nc2ccccc2o1)c1ccc(F)cc1	none (no result: GLP1R cytotox, GLP-1R inv ag, GLP-1R agonist, ClpP mod, p53 reactivator)
O=C(CN(c1ccc2c(c1)OCCO2)S(=O)(=O)c1ccccc1)N1CCN(Cc2ccccc2)CC1	GLP-1R inv ag inconclusive, ClpP mod 32µM
Cc1ccc(/C=C/c2nnc(-c3ccccc3)o2)cc1	ClpP mod 31.6µM
CCCCN(CC)CCNC(=O)c1cc2c(=O)[nH]c3ccc(C)cc3c2s1	GLP-1R inv ag inconclusive
O=c1ccc(/C=C/c2ccccc2)nn1Cc1ccccc1Cl	ClpP mod inconclusive
Cc1cccc(NC(=O)/C(=C\c2ccco2)NC(=O)c2cccs2)c1	none
CC(C)(C)Cc1c(-c2ccccc2)nc2ccc(Cl)cn12	GLP1R cytotox inconclusive, GLP-1R inv ag 13µM (no result: p53 reactivator)
COc1cc(C(=O)O[C@H]2C/C(C)=C/CC[C@@]3(C)O[C@@H]3[C@H](O)[C@@H]2C(C)C)cc(OC)c1OC	GLP-1R inv ag 12.6µM
CCCCn1c(N)c(N(CC(C)C)C(=O)CCCc2nc3ccccc3s2)c(=O)[nH]c1=O	ClpP mod 7.1µM
O=C(CN1CCCN(Cc2cccc(Cl)c2)S1(=O)=O)Nc1ccc2c(c1)OCCO2	none (no result: GLP-1R agonist, p53 reactivator)
Cc1cccc(CNC(=O)c2ccc(N3Cc4ccccc4Oc4ncccc43)s2)c1	ClpP mod 28.2µM (no result: GLP-1R agonist, p53 reactivator)
COc1ccccc1CNC(=O)CSc1nc(-c2ccc(OC)c(OC)c2)cc(C(F)(F)F)n1	ClpP mod 28.2µM (no result: GLP-1R agonist, p53 reactivator)
CCOc1ccc(C2=Nn3c(nnc3-c3ccc(OC)cc3)SC2)cc1	GLP-1R agonist 10µM
O=C(Nc1ccc2c(c1)C(=O)N(C1CCCCC1)C2=O)C1CCCO1 (centres undefined)	GLP-1R inv ag inconclusive, ClpP mod 32µM
CN(C)S(=O)(=O)c1cccc(NC(=O)COC(=O)c2cc(-c3cccc(Br)c3)nc3ccccc23)c1	GLP-1R inv ag 10µM
NC(=O)c1ccccc1N=Cc1ccccn1	ClpP mod 25µM
COCCn1c(=O)[nH]c2cc(C(=O)NCCCN3CCN(c4ccc(F)cc4)CC3)ccc2c1=O	ClpP mod 28µM
O=C1NN(c2ccc(Br)cc2)C(=O)/C1=C\c1ccc(O)cc1O	GLP-1R inv ag inconclusive (no result: ClpP mod)
CC(C)CCNC(=O)c1c2c(nc3ccccc13)C(=O)N(C1CCCCC1)C2	none (no result: GLP-1R agonist, p53 reactivator)
CCN(CC(=O)Nc1ccccc1C(F)(F)F)C(=O)C1CSC2(C)CCC(=O)N12 (centres undefined)	GLP-1R inv ag 11µM (no result: ClpP mod)
CC(C(=O)O)c1ccc(N2Cc3ccccc3C2=O)cc1 (centres undefined)	GLP-1R inv ag 6.31µM, p53 reactivator inconclusive
Cn1c(=O)c2c(-c3ccccc3Cl)n(Cc3ccc(Cl)cc3)cc2n(C)c1=O	ClpP mod 25.1µM (no result: GLP-1R agonist, p53 reactivator)
Cc1ccc(CSCC(=O)Nc2ccc(N3CCOCC3)cc2N2CCOCC2)cc1	ClpP mod 35.5µM

Bioassay records: PubChem BioAssay, National Center for Advancing Translational Sciences (NCATS)
